# Most compounds without a hit are left out; they make up all but 2.2% or so of the library.
# miR-122 sensor: blocks miR-122 activity in Huh7 sensor cells. activation (reporter increase), % at 12.5 µM. Huh7 miR-122 Renilla luciferase sensor, 48 h; neutral wells = 0, positive control = 100. 340,000 compounds, 0.3% hits;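 active = mean replicate activation score at least 90 and every replicate individually at or above 90; inconclusive = only one of the two criteria met; inactive = neither criterion met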;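 also: higher luciferase means less miR-122 activity so hits act as miR-122 inhibitors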
# C2C12 statin: protects C2C12 myotubes from simvastatin toxicity | ATP luminescence, 48 h; scaled: DMSO 0, geranylgeraniol control 100 | rescue of ATP level, % at 7.49 µM | 330,000 compounds, 0.78% hits | AID 602340;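 active = mean ATP rescue above about 67%, or every replicate alone reaching that limit, limit read from the data, passing the limit was not always enough; inconclusive = no clear call, values can overlap the other calls; inactive = mean under the limit and some replicate under it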;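 also: myotubes were challenged with 10 µM simvastatin during compound exposure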
# PvdQ inh: blocks Pseudomonas aeruginosa PvdQ acylase activity. 340,000 compounds, 0.063% hits. purified PvdQ acylase, fluorescence plate reader. inhibition, % at 10 µM; in the data active = inhibition above about 30%, passing the limit was not always enough; inconclusive = no clear call, values can overlap the other calls
# PGC1a acetyl inh: lowers PGC1a acetylation signal in U2OS cells; AlphaScreen anti-acetyl-lysine; with virally co-expressed GCN5 acetyltransferase; inhibition, % at 15.6 µM; 350,000 compounds, 0.17% hits; AID 651687;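 active = every replicate shows inhibition of at least 40%; inconclusive = mean inhibition at least 40% but some replicate below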
# DENV2 CPE rescue: DENV2-induced cell death inhibition; 350,000 compounds, 1.7% hits; AID 651640; DENV2-infected cells, cytopathic effect rescue, plate reader; CPE inhibition, % at 9.99 µM; in the data active = CPE inhibition above about 20%, passing the limit was not always enough; inconclusive = no clear call, values can overlap the other calls; tested in BHK-21 cells
# Numbers stand for hits; 0 = inactive; ? = inconclusive; - = not tested or not shown; ! = not active in a repeat; [ ] = another dose, or the depositor's remark.
SMILES,miR-122 sensor,C2C12 statin,PvdQ inh,PGC1a acetyl inh,DENV2 CPE rescue
COc1ccc(OCCCC(=O)OCC(=O)Nc2c(C)nn(-c3ccccc3)c2C)cc1,0,0,0,85,0
O=C1c2cc([N+](=O)[O-])ccc2-c2ncccc21,-,-,0,-,51
C/C=C/c1ccc([C@H]2[C@@H](CN(C)C(=O)CC)N(C(=O)C3CC3)[C@H]2CO)cc1,-,-,-,-,0
C[C@H](CO)N1C[C@H](C)[C@@H](CN(C)C(=O)NC2CCCCC2)Oc2ccc(NS(=O)(=O)c3ccccc3)cc2CC1=O,0,0,-,0,0
CCOc1cc(S(=O)(=O)NC2CCCCCC2)ccc1F,0,-,0,0,-
CC(=O)Nc1c(C(=O)NCc2ccccc2)nnn1Cc1ccccc1,0,0,0,0,-
O=C(CCCOc1ccccc1)N1CCCCC1,0,94,0,0,-
COc1ccc(C)cc1S(=O)(=O)NC1CC1,0,0,0,0,?
C[C@@H]1CN([C@H](C)CO)C(=O)Cc2cc(NS(=O)(=O)c3ccc(Cl)cc3)ccc2O[C@H]1CN(C)Cc1ccccc1,0,96,-,-,0
CC(=O)OCCCNc1cc(Sc2ccc(Cl)cc2)c2nonc2c1[N+](=O)[O-],-,-,0,-,0
CCCCc1nc(N2CCOCC2)c(C#N)c2c1COC(C)(C)C2,0,128,0,0,-
C[C@H]1CN([C@@H](C)CO)C(=O)c2cc(NC(=O)c3ccncc3)ccc2O[C@H]1CN(C)C(=O)Nc1ccccc1,0,0,-,0,64
CCCC(=O)Nc1ccc2c(c1)OC[C@@H](C)N(Cc1ccncc1)C[C@@H](C)[C@@H](OC)CN(C)C2=O,0,0,-,0,0
CCc1ccc([C@@H]2CC=C(C(=O)O)[C@H](c3ccc(C(C)(C)C)cc3)N2S(=O)(=O)c2ccc(C)cc2)cc1,0,0,0,0,48
Cc1ccc(Cl)cc1NC(=O)Cn1cccc1,0,81,0,0,-
O=C(CCCOc1ccc(Cl)cc1)N1CCCCC1,0,0,0,0,0
C[C@H](CO)N1C[C@H](C)[C@H](CN(C)S(C)(=O)=O)Oc2ccc(NS(=O)(=O)c3cccs3)cc2CC1=O,0,0,-,0,0
C[C@H]1CN([C@@H](C)CO)C(=O)Cc2cc(NS(=O)(=O)c3cccs3)ccc2O[C@@H]1CN(C)CC1CC1,0,0,-,0,0
CC(C)n1cc(/C=C2/NC(=O)N(c3cccc(Cl)c3)C2=O)c2ccccc21,0,0,0,0,-
COc1ccc(S(=O)(=O)N(C)C[C@@H]2Oc3ccc(NC(=O)C4CCCCC4)cc3CC(=O)N([C@@H](C)CO)C[C@@H]2C)cc1,0,0,-,0,28.0
COc1ccc2c3c([nH]c2c1)[C@H](CO)N(C)CC31CN(C(=O)C2CC2)C1,-,-,-,0,45
COc1ccc(S(=O)(=O)N(C)C[C@H]2OCCCC[C@@H](C)Oc3ccc(NC(=O)c4ccccc4)cc3C(=O)N([C@@H](C)CO)C[C@@H]2C)cc1,0,-,-,0,0
CN(C)CC(=O)N1[C@H](CO)[C@H](c2ccc(C#CC3CC3)cc2)[C@@H]1C#N,-,0,-,0,0
C[C@@H]1CCCCO[C@H](CN(C)C(=O)Nc2ccc(F)cc2)[C@@H](C)CN([C@H](C)CO)C(=O)c2cc(NS(=O)(=O)c3ccccc3)ccc2O1,0,-,-,0,0
Cc1ccc(S(=O)(=O)Nc2ccc3c(c2)C(=O)N([C@H](C)CO)C[C@H](C)[C@H](CN(C)C(=O)NC(C)C)O3)cc1,0,0,-,0,0
SMILES,miR-122 sensor,C2C12 statin,PvdQ inh,PGC1a acetyl inh,DENV2 CPE rescue
COc1ccc(S(=O)(=O)N(C)C[C@@H]2Oc3ccc(NC(=O)CCC(F)(F)F)cc3CC(=O)N([C@H](C)CO)C[C@H]2C)cc1,0,0,-,0,0
O=C(NCc1ccco1)c1ccccc1NS(=O)(=O)c1cccs1,-,-,0,-,-
Cc1noc(C)c1NC(=O)Nc1ccc2c(c1)C(=O)N([C@H](C)CO)C[C@@H](C)[C@@H](CN(C)Cc1ccc(C(=O)Nc3ccccc3N)cc1)O2,-,-,-,0,0
O=C1N(Cc2ccccc2F)c2ccccc2C12OCCCO2,0,120.1,0,0,-
CCc1ccc2[nH]c(=O)c(CN(Cc3ccccc3OC)Cc3nnnn3Cc3ccco3)cc2c1,0,100,0,0,-
O=C(c1ccc(N2CCN(C(=O)c3ccccc3)CC2)cc1)c1cccc(F)c1,-,0,0,-,65
C[C@H](CO)N1C[C@H](C)[C@H](CN(C)C(=O)Nc2ccc(F)cc2)Oc2c(NS(=O)(=O)c3ccccc3)cccc2C1=O,0,0,-,0,0
C[C@@H]1CN([C@H](C)CO)C(=O)c2cccc(NC(=O)C3CCOCC3)c2O[C@@H]1CN(C)Cc1ccc(C(F)(F)F)cc1,0,0,-,0,39
COc1ccc(NC(=O)Nc2cccc3c2O[C@@H](CN(C)C(=O)Nc2ccc4c(c2)OCO4)[C@@H](C)CN([C@@H](C)CO)C3=O)cc1,0,0,-,0,27
COc1ccc(-c2cnc3n2CCCCC3)cc1,-,-,0,0,44
COc1ccccc1-c1cc(C(F)(F)F)nc(S(=O)(=O)CCCC(=O)N2CCOCC2)n1,0,90,0,0,-
C[C@@H]1CCCCO[C@@H](CN(C)Cc2ccccc2)[C@@H](C)CN([C@@H](C)CO)C(=O)c2cc(NC(=O)c3ccccc3)ccc2O1,0,-,-,0,0
CCCOc1cccc(C(=O)O)c1,0,97.9,0,0,-
CC(=O)N(C)C[C@@H]1[C@@H](c2ccc(-c3cccnc3)cc2)[C@H](CO)N1C(=O)C1CC1,258[16.7 µM],0,-,0,0
CCOc1ccc(C(=S)N2CCCC2)cc1OC,0,-,0,0,0
Nc1[nH]c(C(=O)c2ccccc2)c(-c2ccc(Cl)cc2)c1C(=O)c1c[nH]c2ccccc12,-,-,-,-,28
CCN1C[C@@H]2[C@@H]3C(=O)N(Cc4ccccc4)C(=O)[C@@H]3[C@](Cc3ccccc3)(C1=O)N2C(=O)c1ccc(Br)cc1,0,0,0,0,68
CCc1nc2nc(C)c(NS(=O)(=O)c3cccs3)c(=O)n2[nH]1,-,0,0,-,0
Cc1noc(C)c1S(=O)(=O)N(C)C[C@@H]1Oc2ccc(NS(=O)(=O)c3cn(C)cn3)cc2CC(=O)N([C@@H](C)CO)C[C@@H]1C,0,0,-,0,0
Cc1ccccc1-c1cnc2c(c1)C(=O)N([C@@H](C)CO)C[C@H](C)[C@H](CN(C)Cc1ccncc1)O2,0,0,-,0,?
CS(=O)(=O)N1[C@@H]2Cn3c(ccc(C4=CCCCC4)c3=O)[C@H]1[C@@H](C(=O)N1CCOCC1)[C@@H]2CO,0,0,-,-,0
CN(C)C(=O)C[C@@H]1C[C@@H]2c3cc(NC(=O)Nc4ccc(F)cc4)ccc3O[C@@H]2[C@@H](CO)O1,0,0,-,0,0
CC(=O)N1[C@H](CO)[C@H](c2ccccc2)[C@H]1CNC(=O)c1ccncc1,-,-,-,0,21
CNC[C@@H](CC1CCCCC1)NC[C@H](CC(C)C)NCCc1cccc(C(F)(F)F)c1,0,0,0,87.5,?
CC(=O)N1C[C@H]2[C@@H](c3ccccc31)[C@H](CO)N2C(=O)c1ccc(F)cc1,0,0,-,0,0
SMILES,miR-122 sensor,C2C12 statin,PvdQ inh,PGC1a acetyl inh,DENV2 CPE rescue
O=C(Nc1ccccc1)C1=C[C@H](c2csc3ccccc23)C[C@H](OCCCCO)O1,0,0,0,0,20.2!
CCC(=O)N1CC2(CCN(C(=O)NC(C)C)CC2)c2c(n(C)c3cc(OC)ccc23)[C@@H]1CO,-,-,-,0,0
C[C@H]1CN([C@@H](C)CO)C(=O)CCCn2cc(nn2)CO[C@H]1CN(C)C(=O)Nc1cccc2ccccc12,0,0,-,0,0
Cc1ccc(-c2csc(NC(=O)c3ccc(S(=O)(=O)N4CCc5ccccc54)cc3)n2)cc1,0,0,0,0,25
CN(Cc1ccccc1)S(=O)(=O)c1ccc(NC(=S)NC(=O)C2CCCC2)cc1,124,0,0,0,0
COC(=O)C1CC23C=CCN4CCC5(c6ccccc6NC15C2C)C43 (centres undefined),147.5,0,0,0,0
O=C(NCc1ccco1)c1scc2c1OCCO2,0,-,0,?,-
